Some test systems named below: HCT-15 colon; HT29 colon; SNB-75 CNS; SNB-19 CNS; U251 CNS; PC-3 prostate; SK-MEL-5 melanoma; UACC-62 melanoma; LOX IMVI melanoma; SK-MEL-28 melanoma; SK-MEL-2 melanoma; EKVX NSCLC; SN12C renal; UO-31 renal; TK-10 renal; ACHN renal; CAKI-1 renal; A498 renal; CCRF-CEM leukemia; MOLT-4 leukemia.
Common to all, as to assay: NCI-60 one-dose screen, 48 h (100 = growth as untreated, 0 = no growth, -100 = all killed)
Holding throughout (details): 10 µM unless noted

Several values for one entry are separate records, joined by “and”; a condition that tells them apart may be missing. Equal values may be shown once. Compounds without any hit were thinned out: in the full panel of roughly 83,000, 20% have a hit.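 Treatment: one concentration, 48 hours, 96-well format. Scoring: percent growth, with anything below 10 considered active.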 Activity calls are given as the source filed them.

Take `CCCCC1COc2cccc3c2N1C=C/C3=C\C(=O)N(C)c1cccc(Cl)c1` (stereo not given): the growth is 99.4% (inactive) in the experiment with HCT-15 colon; 109% (inactive) with HT29 colon; 93% (inactive) in the experiment with SNB-75 CNS; 91.5% (inactive) in the experiment with SNB-19 CNS; 101% (inactive) with U251 CNS; 89.6% (inactive) in the experiment on PC-3 prostate. Further, the growth in the experiment on SK-MEL-5 melanoma is 102% (inactive); in the experiment with UACC-62 melanoma it was 85.9% (inactive); in the experiment on LOX IMVI melanoma, 99% (inactive); with SK-MEL-28 melanoma, 104% (inactive); in the experiment on SK-MEL-2 melanoma it was 121% (inactive); in the experiment with EKVX NSCLC, 95.8% (inactive). Besides, the growth in the experiment on SN12C renal was 94.2% (inactive); in the experiment on UO-31 renal, 78% (inactive); with TK-10 renal, 112% (inactive); with ACHN renal, 98.5% (inactive); in the experiment on CAKI-1 renal it was 78.9% (inactive); in the experiment on A498 renal, 94.6% (inactive). In addition, the growth in the experiment on CCRF-CEM leukemia was 97.2% (inactive); with MOLT-4 leukemia, 86.6% (inactive).

As for `Nc1nc(N)c2c(n1)NC(c1cccc(Nc3ccnc4cc(C(F)(F)F)ccc34)c1)CC(c1ccc(F)cc1)=N2` (stereo not given), the growth in the experiment with HCT-15 colon is 21.3% (inactive); in the experiment on HT29 colon, 12.5% (inactive); with SNB-75 CNS it was 47.1% (inactive); in the experiment on SNB-19 CNS, 61.3% (inactive); in the experiment on U251 CNS, 33.6% (inactive); in the experiment on PC-3 prostate, 34.4% (inactive). Also, the growth in the experiment with SK-MEL-5 melanoma was 30.4% (inactive); with UACC-62 melanoma, 71.4% (inactive); in the experiment with LOX IMVI melanoma, 40.5% (inactive); in the experiment with SK-MEL-28 melanoma it was 79.2% (inactive); in the experiment with SK-MEL-2 melanoma it was 37.3% (inactive); in the experiment on EKVX NSCLC, 47% (inactive). Also, the growth was 59.8% (inactive) in the experiment with SN12C renal; 53.7% (inactive) with UO-31 renal; 91.8% (inactive) with TK-10 renal; 75.5% (inactive) in the experiment on ACHN renal; 47.1% (inactive) in the experiment on CAKI-1 renal; 78.1% (inactive) in the experiment with A498 renal. The growth in the experiment on CCRF-CEM leukemia is 25% (inactive); in the experiment with MOLT-4 leukemia, 2.74% (active).

In the case of `COc1ccccc1/C=C/C(=O)/C=C/c1ccccc1OC`, the growth with HCT-15 colon was -2.72% (active) and -27.6% (active); in the experiment with HT29 colon, -42.7% (active) and -16.4% (active); in the experiment on SNB-75 CNS, 45.2% (inactive) and 12.6% (inactive); in the experiment on SNB-19 CNS it was 33.5% (inactive) and 38.5% (inactive); in the experiment on U251 CNS it was -81% (active) and -40.1% (active); in the experiment with PC-3 prostate, 0.508% (active) and 17% (inactive). The growth in the experiment with SK-MEL-5 melanoma was -89.4% (active) and -77% (active); in the experiment on UACC-62 melanoma it was -61.6% (active) and -64.3% (active); in the experiment on LOX IMVI melanoma, -60.1% (active) and -53.8% (active); with SK-MEL-28 melanoma, -58.9% (active) and -57.8% (active); with SK-MEL-2 melanoma, 2.6% (active) and 1.3% (active); in the experiment on EKVX NSCLC, 12.6% (inactive). Moreover, the growth in the experiment on SN12C renal was -27.2% (active) and -3.57% (active); in the experiment on UO-31 renal it was -89.9% (active) and -54.9% (active); with TK-10 renal it was -11.8% (active) and 0.143% (active); in the experiment with ACHN renal, -62.5% (active) and -84.2% (active); with CAKI-1 renal it was 17.5% (inactive) and 4.88% (active); in the experiment with A498 renal, -48.3% (active) and 22.8% (inactive). For the same compound, the growth in the experiment on CCRF-CEM leukemia was 15.5% (inactive) and 6.56% (active); in the experiment on MOLT-4 leukemia it was 14.8% (inactive) and 12.1% (inactive).

Turning to `COC1/C=C/OC2(C)Oc3c(C)c(O)c4c(O)c(c(C=NOC(c5ccccc5)c5ccccc5)c(O)c4c3C2=O)NC(=O)/C(C)=C/C=C/C(C)C(O)C(C)C(O)C(C)C(OC(C)=O)C1C` (stereo not given), the growth was 13.2% (inactive) in the experiment on HCT-15 colon; -12.1% (active) in the experiment with HT29 colon; 17.2% (inactive) with SNB-75 CNS; 30.8% (inactive) in the experiment with SNB-19 CNS; 10.4% (inactive) in the experiment on U251 CNS; 9.81% (active) in the experiment on PC-3 prostate. The growth in the experiment with SK-MEL-5 melanoma was 6.07% (active); in the experiment on UACC-62 melanoma, -4.64% (active); in the experiment on LOX IMVI melanoma, 0.468% (active); with SK-MEL-28 melanoma, -7.28% (active); in the experiment with SK-MEL-2 melanoma, -24.9% (active); in the experiment with EKVX NSCLC, 20.4% (inactive). In addition, the growth in the experiment with SN12C renal was 17.3% (inactive); in the experiment with UO-31 renal, 27.2% (inactive); in the experiment with TK-10 renal, 30.9% (inactive); in the experiment on ACHN renal it was 20.3% (inactive); in the experiment on CAKI-1 renal it was 14% (inactive); in the experiment on A498 renal, 58.5% (inactive). Besides, the growth in the experiment with CCRF-CEM leukemia was 13.5% (inactive); with MOLT-4 leukemia it was 5.43% (active).

As for `Cn1cc(-c2csc(-c3cn(CCOC(N)=O)c4ccccc34)n2)c2cccnc21`, the growth is 64% (inactive) in the experiment on HCT-15 colon; 47.6% (inactive) with HT29 colon; 80.7% (inactive) in the experiment on SNB-75 CNS; 78.6% (inactive) with SNB-19 CNS; 77.8% (inactive) in the experiment with U251 CNS; 63.6% (inactive) in the experiment with PC-3 prostate. The growth with SK-MEL-5 melanoma is 71.9% (inactive); with UACC-62 melanoma, 72.2% (inactive); with LOX IMVI melanoma, 79% (inactive); in the experiment with SK-MEL-28 melanoma, 92.5% (inactive); with SK-MEL-2 melanoma, 84.8% (inactive); with EKVX NSCLC it was 68.7% (inactive). The growth with SN12C renal is 88.3% (inactive); in the experiment on UO-31 renal it was 79.6% (inactive); with TK-10 renal, 82.6% (inactive); with ACHN renal, 97% (inactive); with CAKI-1 renal, 88.2% (inactive); in the experiment on A498 renal, 19% (inactive). Moreover, the growth in the experiment with CCRF-CEM leukemia was 73.9% (inactive); in the experiment on MOLT-4 leukemia, 69.1% (inactive).

On to `Clc1ccc(Nc2nc(Nc3ccc(Cl)cc3)nc(Nc3ccc(-c4cc(-c5cccc(Cl)c5)on4)cc3)n2)cc1`, for which the growth with HCT-15 colon was 89.8% (inactive); in the experiment with HT29 colon it was 105% (inactive); in the experiment on SNB-75 CNS, 99.4% (inactive); in the experiment on SNB-19 CNS, 101% (inactive); with U251 CNS it was 79% (inactive); in the experiment on PC-3 prostate, 86.7% (inactive). For the same compound, the growth in the experiment with SK-MEL-5 melanoma is 88% (inactive); with UACC-62 melanoma, 105% (inactive); with LOX IMVI melanoma, 79.4% (inactive); with SK-MEL-28 melanoma it was 108% (inactive); in the experiment on SK-MEL-2 melanoma, 72.9% (inactive); in the experiment with EKVX NSCLC, 82.9% (inactive). Moreover, the growth in the experiment with SN12C renal was 94.4% (inactive); in the experiment on UO-31 renal it was 90.1% (inactive); with TK-10 renal it was 155% (inactive); in the experiment on ACHN renal it was 86.4% (inactive); in the experiment with CAKI-1 renal it was 85.4% (inactive); in the experiment with A498 renal, 99.9% (inactive). Further, the growth is 61% (inactive) in the experiment on CCRF-CEM leukemia and 7.82% (active) in the experiment on MOLT-4 leukemia.
